From PubChem
LASV entry inh – inhibitors of Lassa virus binding or cell entry; Potency, µM (doses to about 37.9 µM), for inactives: top-dose activity change, negative = inhibition, most hits filed as inhibitors; Lassa virus pseudotype entry inhibition, cell reporter; AID 540256; hit rate 1.2% among 300,000; calls by dose curve; tested in HEK293 cells; note: potency is the fitted concentration of half-maximal effect; nearly all actives have a fitted effect of over 50% in size
FMDV antiviral – foot and mouth disease virus antiviral activity | FMDV antiviral cell-based qHTS | Potency, µM (titrated, usually from 57.9 µM), inactives show top-dose activity change, negative = inhibition, hits mostly inhibitors | hit rate 1.2% among 410,000 | AID 1159524; calls by dose curve; tested in HEK293T cells; note: read-out not given here; potency is the fitted concentration of half-maximal effect; nearly all actives have a fitted effect of over 45% in size
Marburg entry inh – inhibitors of Marburg virus binding or cell entry | Marburg virus pseudotyped entry inhibition, cell reporter | Potency, µM (series often up to 37.8 µM), for the others: top-dose activity change, negative = inhibition, usual class: inhibitors | hit rate 1.8% among 300,000 | AID 540276; calls by dose curve; tested in HEK293 cells; note: potency is the fitted concentration of half-maximal effect
HCV inhibitor – blocks hepatitis C virus; hit rate 3.4% among 340,000; Potency, µM (top dose mostly 41.8 µM), for inactives: at the top dose activity change, negative = inhibition, hits mostly inhibitors; Huh7.5.1 HCVcc-Cre infection, luciferase reporter, 44 h; AID 651820; active = well fitted inhibition curve with a large enough effect; inconclusive = small, poorly fitted or top-dose-only effect, or another doubt; inactive = no such curve, though single readings can be large or run the other way; note: potency is the fitted concentration of half-maximal effect
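After 44 h co-culture of compound, cells and HCVcc-Cre (~0.5 moi), substrate is added for 15 min at room temperature and luciferase measured over 15 sec. Cells were seeded at 1,000/well and pre-cultured 4 h.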
HCMV inh – human cytomegalovirus inhibition; HFF cells, HCMV-luciferase reporter, 72 h; hits give low values; activity change, negative = inhibition, % at 57.5 µM; hit rate 4.5% among 410,000; AID 1259415; in the data active = activity change below about -60%; inconclusive = no clear call, values can overlap the other calls; inactive = above about -39%
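HFF cells seeded 16 h at 37C, treated with compounds, infected with luciferase-reporter HCMV at MOI 1 PFU/cell; luciferase read at 72 h post infection, normalized to buffer-only and Salinomycin controls.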
* = called active by the depositor; ? = inconclusive; / = not tested or not shown; [ ] = another dose, or the depositor's remark. Compounds with a hit are over-represented: about 7.9% of the library has one in this group of screens. % is set by controls: 0 for no effect and ±100 for the full control effect.

SMILES	LASV entry inh	FMDV antiviral	Marburg entry inh	HCV inhibitor	HCMV inh
NC(=O)NC(CC(=O)N1CCc2ccccc2C1)c1ccc(Cl)cc1 (stereo not given)	-8.8%	-11.3%	-14.3%[46.1 µM]	4.9%	-13.9
O=C(CSc1ncnc2ccccc12)Nc1cc(S(=O)(=O)N2CCCCC2)ccc1Cl	?	?	?	10µM*	?
Cc1cc(C)c(C(=O)CSC2=NC(N)=C(C#N)C3(CCCCC3)C2C(N)=O)cc1C (stereo not given)	-19.4%[14.3 µM]	?	?	/	-66.5*
CCN(c1cc(C)cc(C)c1)S(=O)(=O)c1nnc(NC(=O)C(C)(C)C)s1	/	-29.0%	/	2.1%	-67.2*
O=C(c1c[nH]c2ccccc12)N1CCOCC1	-10.5%	9.0%	-23.6%[46.1 µM]	2.1%	-21.0
Cc1cccc(CS(=O)(=O)c2nnc([C@H](Cc3ccccc3)NC(=O)OC(C)(C)C)o2)c1	-10.2%	31.6µM*	16.4µM*	?	/
COc1ccc(O)c(/C=N/NC(=S)NCCc2ccccc2)c1	?	-23.8%	?	?	-19.4
CCC1CCCCN1CCCNC(=O)c1cc2c(=O)oc3ccc(C)cc3c2s1 (stereo not given)	/	6.9%	/	12.6µM*	0.0
O=S(=O)(Nc1cccc(-n2cnnn2)c1)c1ccccc1C(F)(F)F	/	19.3%	/	12.8%	19.8
O=C(N/N=C/c1ccc(OC(F)F)cc1OC(F)F)NC1CCCCC1	11.2µM*	-26.6%	1.6%[46.1 µM]	?	-31.0
Cc1c(CCNC(=O)C(C)(C)C)sc2nc(-c3ccc(F)cc3)nn12	-24.8%[46.1 µM]	?	/	/	-91.0*
COc1ccnc(N2CCN(c3cccc(C(F)(F)F)c3)CC2)c1C#N	?	/	-10.4%	19.1%	6.0
CN1CCN(Cc2ccccc2Sc2ccccc2)CC1	?	-15.6%	?	?	?
Cc1ccsc1/C=N\NC(=O)CCc1c(C)n[nH]c1C	3.4%	35.3%	3.8%[46.1 µM]	11.8%	-4.1
Cc1cc(N/N=C/c2ccc([N+](=O)[O-])o2)nc2ccccc12	0.8%	-24.4%	?	10µM*	-78.9*
CN(c1cccc(NC(=O)CN(c2ccc(C34CC5CC(CC(C5)C3)C4)cc2)S(C)(=O)=O)c1)S(C)(=O)=O	7.3µM*	/	18.3µM*	?	/
Cc1ccc2c(c1)N(C(=O)c1ccc(F)cc1)C(C)(C)CC2(C)c1ccccc1 (stereo not given)	-10.4%[46.1 µM]	?	/	/	-16.1
O=C(c1cc2sccc2n1Cc1ccccc1)N1CCN(c2nc3ccccc3s2)CC1	?	?	?	4.47µM*	?
CCc1nnc(N/N=C/c2ccccc2F)n1N	/	17.8%	?	-2.4%	-80.0*
CCCCn1cc(S(=O)(=O)c2ccccc2)c(=O)c2cc(F)c(N3CCC(C)CC3)cc21	2.7%[46.1 µM]	-15.6%	/	/	2.5
CN1/C(=C\C(=O)c2cccc(S(=O)(=O)N3CCCCC3)c2)C(C)(C)c2ccccc21	-11.3%	0.0%	-6.1%	1.5%	-33.9
CCC(=O)N1CCc2cc(S(=O)(=O)NCCC(=O)N3CCN(c4cccc(C)c4)C(C)C3)ccc21 (stereo not given)	/	?	/	14.1µM*	-38.4
Cc1cc(=O)[nH]c(SCC(=O)Nc2ccc(C)c(S(=O)(=O)N3CCCCC3)c2)n1	-8.3%	-15.2%	-1.6%[46.1 µM]	5.2%	14.1
O=C(N/N=C/c1ccccc1)c1c(O)c2ccccc2[nH]c1=O	?	1.1%	4.7%	?	-91.6*
N/C(=N\OC(=O)Nc1ccccc1)c1ncc([N+](=O)[O-])s1	-18.4%	-3.6%	?	12.6µM*	-32.5
SMILES	LASV entry inh	FMDV antiviral	Marburg entry inh	HCV inhibitor	HCMV inh
Cc1cccc(CSc2nnnn2-c2ccccc2)c1	10µM*	2.9%	?	-26.4%	23.2
CN(C)S(=O)(=O)c1cc(NC(=O)CNCc2ccc(F)cc2)ccc1Cl	/	-9.3%	/	?	16.8
Cc1cc(C)cc(-n2cnc3cc(C(=O)NCCc4ccccc4)ccc32)c1	3.0%[46.1 µM]	24.3%	/	/	-98.5*
COCCc1nn2c(=O)cc(COC(=O)c3ccc(Br)cc3)nc2s1	0.4%[46.1 µM]	-14.1%	/	/	16.6
CCCn1c(NC(=O)C2CCN(C(=O)c3ccccc3C)CC2)nc2ccccc21	?	0.0%	?	?	-28.3
NC(C(=O)O)c1ccc(P(=O)(O)O)cc1 (stereo not given)	/	-13.7%	/	/	/
CC(=O)N1CCc2cc(S(=O)(=O)CCC(=O)NCCc3ccc(C)cc3)ccc21	/	-14.2%	/	-3.9%	-31.4
O=C(c1ccc(Cl)cc1)C(CN1CCCCC1)c1ccccc1 (stereo not given)	?	14.1µM*	?	15.8µM*	-101.0*
CCCn1c(-c2ccc(S(=O)(=O)N3CCOCC3)cc2)csc1=Nc1ccc(OCC)cc1	-14.6%[46.1 µM]	-1.0%	10.6%[46.1 µM]	/	1.5
Cc1ccc(C)c(Nc2nc3c(S(=O)(=O)c4ccc(C(C)C)cc4)nnn3c3ccsc23)c1	?	-7.0%	/	/	-71.0*
COc1cc(NC(=O)c2ccco2)ccc1NC(=O)c1ccccc1Cl	12.6µM*	12.0%	?	?	?
COCCCNC(=S)N/N=C/c1ccccc1O	/	55.3%	/	-18.3%	-62.0*
Nc1cc2c(cc1Cl)-c1ccccc1C2=NO	29.5%	41.5%	?	5.01µM*	?
COc1cccc([C@@H]2Oc3ccc(Br)cc3C(=O)[C@@H]2OC(=O)Nc2cc(OC)c(OC)c(OC)c2)c1	/	/	5.2%[14.2 µM]	/	/
CCN1C(=O)C(O)(CC(=O)/C=C/C=C/c2ccccc2)c2ccccc21 (stereo not given)	4.9%	-12.1%	6.0%	-14.1%	-3.9
O=C(Nc1ccc(Cl)c(Cl)c1)Nc1nnc(CSc2ccccc2)s1	3.55µM*	?	10µM*	?	-99.4*
O=C(O)c1cccc(C(=O)Nc2cccc(NC(=O)C3CCCO3)c2)c1 (stereo not given)	10µM*	?	11.2µM*	27.8%	13.6
COc1ccc(S(=O)(=O)N2CCOC2CNC(=O)C(=O)NCCc2c[nH]c3ccccc23)cc1 (stereo not given)	?	22.4µM*	-10.3%	?	-1.9
COc1ccc(CNC(=O)c2cnc3sc(N4CCCC4)nn3c2=O)cc1OC	-8.5%[46.1 µM]	-28.8%	/	/	-6.7
CNc1nc(NCc2ccccc2)c2sccc2n1	/	-22.2%	/	/	-5.6
Cc1cccc(NS(=O)(=O)c2c(C)nc3scc(C)n3c2=O)c1	-23.8%[46.1 µM]	20.2%	-1.7%[46.1 µM]	-2.1%	-70.0*
Cc1cc(C)c(NC(=O)c2cc3c(=O)n4ccccc4nc3n2C)c(C)c1	-22.9%[46.1 µM]	?	/	/	-79.3*
Cc1c(C(=O)N2CCOc3ccc(Cl)cc3C2)sc2ncnc(NCCc3ccccn3)c12	/	-23.1%	/	/	/
CCc1c(C)nc2ncnn2c1NCCc1ccc(OC)c(OC)c1	-24.9%	?	-1.4%	?	-72.7*
CC(=O)Nc1ccc(S(=O)(=O)NCCSCc2ccccc2Cl)cc1	?	-27.3%	?	?	-84.4*
Cc1cc(C)nc(N/N=C/c2cc(C)n(CC(F)(F)F)c2C)n1	?	17.5%	-24.8%	-0.1%	-74.7*
